The panel holds about 79,000 compounds, 15% with a hit somewhere; the sample as a whole holds those more often. Values without a mark were called inactive. Calls of active or inactive are those of the source. No stated cut-off is given here; in the data, active means growth inhibition above about 70%; inactive means the rest.

Assay [1] can be described thus: NCI Yeast Anticancer Drug Screen. Data for the rad50 strain (AID 155).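 Further: 0% = growth of vehicle-only cultures of the same strain.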 The conditions noted are these: S. cerevisiae rad50 strain growth inhibition; at 50.0 µM; hits give high values. In short, it runs like this:
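Inhibition values express reduced yeast growth in compound-treated cultures relative to vehicle-treated controls.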

Assay [2] can be described thus: NCI Yeast Anticancer Drug Screen. Data for the mec2-1 strain (AID 157). The conditions noted are these: S. cerevisiae mec2-1 strain, at 50.0 µM, hits give high values. In short, it runs like this: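 Using mec2-1 yeast: add compound, measure growth, express inhibition versus vehicle-treated cultures.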
The nature of assay [3]: NCI Yeast Anticancer Drug Screen. Data for the sgs1 mgt1 strain (AID 161).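 Further: 0% = growth of cultures given vehicle only.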 The conditions noted are these: S. cerevisiae sgs1 mgt1 strain, at 50.0 µM, hits give high values. Put shortly: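 This yeast growth screen uses a strain with defined DNA-repair lesions; compound-treated growth is compared with vehicle-treated growth.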
Assay [4] is described as follows: NCI Yeast Anticancer Drug Screen. Data for the cln2 rad14 strain (AID 165).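 Further: 0% = growth equal to vehicle treated cultures.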 The conditions noted are these: S. cerevisiae cln2 rad14 strain, at 50.0 µM, hits give high values. Put shortly:
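Yeast strain cln2 rad14, bearing defects in cell cycle control and DNA repair, serves as the test system; values reflect growth inhibition compared with vehicle.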

Assay [5] in a line: NCI Yeast Anticancer Drug Screen. Data for the bub3 strain (AID 167). The conditions noted are these: S. cerevisiae bub3 mutant strain, at 50.0 µM, hits give high values. In short, it runs like this: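 Steps: expose the mutant yeast strain to compound; grow alongside vehicle-treated cultures; measure growth; express inhibition against the vehicle cultures.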
Assay [6] can be described thus: NCI Yeast Anticancer Drug Screen. Data for the mlh1 rad18 strain (AID 175). The conditions noted are these: S. cerevisiae mlh1 rad18 strain growth inhibition; at 50.0 µM; hits give high values. Put shortly: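 Steps: expose repair-defective yeast to compound; measure growth; express inhibition against vehicle-treated controls.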

`CSc1cc(Br)ccc1-n1c(C(=O)c2ccccc2)c(SC)n(-c2ccccc2)c1=O`: the growth inhibition in assay [1] was -0.05%; in assay [2], 21.3%; in assay [3] it was 20.6%; in assay [4], 7.65%; in assay [5] it was 15.7%; in assay [6], 5.05%.

Regarding `O=C1C2Nc3ccccc3N=C2OC1c1ccc(Cl)c(Cl)c1` (stereo unspecified), the growth inhibition in assay [1] is 10.1%; in assay [2] it was -5.35%; in assay [3] it was 15.7%; in assay [4], 7%; in assay [5] it was -4.8%; in assay [6], 24.6%.

For the molecule `CN/C=C(/c1ccc(OC)cc1)C(O)c1ccc(OC)c(OC)c1` (stereo unspecified), the growth inhibition in assay [1] was -17.9%; in assay [2] it was -16.2%; in assay [3], -38%; in assay [4], 2.75%; in assay [5], -10.8%; in assay [6] it was -20.4%.

With `CCOC(=S)SCC(=O)c1ccc(Br)cc1`, the growth inhibition in assay [1] is 67%; in assay [2], 70.5% (active); in assay [3], 66.8%; in assay [4] it was -7.5%; in assay [5] it was 55.2%; in assay [6], 83.5% (active).

For `C[N+]1(C)CCCC(OC(=O)C(O)(c2ccccc2)c2ccccc2)C1` (stereo unspecified), the growth inhibition in assay [1] was 38%; in assay [2] it was 10.1%; in assay [3] it was 15.6%; in assay [4], -18.9%; in assay [5], 13.6%; in assay [6] it was 27.7%.

Consider `CC1(C(N)=O)CCC1`, for which the growth inhibition in assay [1] was 1.8%; in assay [2], -15.4%; in assay [3] it was -18.4%; in assay [4], -24.1%; in assay [5] it was 10.2%; in assay [6], -20.9%.

With `Cc1cc(S(N)(=O)=O)c(SCc2nc(N)nc(N(C)C)n2)cc1Cl`, the growth inhibition in assay [1] was -30.8%; in assay [2], -22.3%; in assay [3], -20.3%; in assay [4] it was 9.05%; in assay [5], -37.4%; in assay [6], 7.8%.

Take `C(=C(c1ccccc1)c1ccccc1)=C(c1ccccc1)c1ccccc1`: the growth inhibition in assay [1] was 30.8%; in assay [2], 12.9%; in assay [3], 24.6%; in assay [4], -15.4%; in assay [5], 4.95%; in assay [6] it was 32%.

With `Nc1nc2c(c(=O)[nH]1)CN(c1ccc(S(N)(=O)=O)cc1)CN2`, the growth inhibition in assay [1] is 25.9%; in assay [2] it was -24.6%; in assay [3], 0.5%; in assay [4] it was -7.45%; in assay [5], -26.4%; in assay [6], -12.3%.

With `O=C(Nc1ccc(Cl)cc1C(F)(F)F)C(=O)C1CCCS1(=O)=O` (stereo unspecified), the growth inhibition in assay [1] is -7.05%; in assay [2], -10.9%; in assay [3], -4.5%; in assay [4] it was 12.9%; in assay [5] it was -6.4%; in assay [6], -8.8%.

Consider `OCC1CC2c3ccccc3C1c1ccccc12` (stereo unspecified), for which the growth inhibition was -12% in assay [1]; -22.1% in assay [2]; -12.1% in assay [3]; -0.05% in assay [4]; -28.4% in assay [5]; -6.75% in assay [6].

For the molecule `CCCCOC(=O)NC(=O)c1cn(CCCOC(=O)CCCCCCCCC(=O)OCCCn2cc(C(=O)NC(=O)OCCCC)c(=O)n(C)c2=O)c(=O)n(C)c1=O`, the growth inhibition was -3.9% in assay [1]; -10.9% in assay [2]; -10.7% in assay [3]; 12.2% in assay [4]; 14.3% in assay [5]; -5.55% in assay [6].

With `C1=COC(C2NCCCN2)CC1` (stereo unspecified), the growth inhibition in assay [1] is -5.9%; in assay [2], 8.25%; in assay [3], -2.6%; in assay [4] it was -68.8%; in assay [5], -26.5%; in assay [6], -3.7%.

`CC1(c2ccncc2)NC(=O)NC1=O` (stereo unspecified): the growth inhibition is 31.9% in assay [1]; -12.6% in assay [2]; 10.3% in assay [3]; 1.4% in assay [4]; -5.8% in assay [5]; 18.6% in assay [6].

`CN1CCC/C1=C/C(=O)c1ccccc1[N+](=O)[O-]`: the growth inhibition is 2.9% in assay [1]; -0.1% in assay [2]; -0.65% in assay [3]; -28.3% in assay [4]; 9.6% in assay [5]; -11.7% in assay [6].

As to `O=C(Nc1ccc2ccccc2c1)C(F)(F)F`, the growth inhibition in assay [1] was -14.7%; in assay [2], -1%; in assay [3] it was -4.25%; in assay [4], -9.8%; in assay [5], 5.4%; in assay [6], -8.95%.

With `CN1C=CC=CC1=C1C(=O)c2ccccc2C1=O`, the growth inhibition was 26.8% in assay [1]; 12.6% in assay [2]; 17.2% in assay [3]; 35.6% in assay [4]; -2.1% in assay [5]; 23.2% in assay [6].

On to `O=C(CCCSCCCC(=O)N/N=C/c1ccccc1O)N/N=C\c1ccccc1O`, for which the growth inhibition was 4.7% in assay [1]; -0.5% in assay [2]; 4.95% in assay [3]; 0.75% in assay [4]; 6.65% in assay [5]; 19.8% in assay [6].

With `COc1ccc(Cl)cc1C(c1cc(Cl)ccc1OC)C(Cl)(Cl)Cl`, the growth inhibition was -7.35% in assay [1]; -1.6% in assay [2]; -9.05% in assay [3]; -23.6% in assay [4]; -16.6% in assay [5]; -13.4% in assay [6].

As to `CCCCOCCOC(=O)Nc1cccc(Cl)c1`, the growth inhibition in assay [1] is 35%; in assay [2], 30.7%; in assay [3], 51.1%; in assay [4] it was -11.6%; in assay [5], -0.3%; in assay [6] it was 2.15%.

Take `O=C1CC2(CCCC2)CC(=O)N1`: the growth inhibition in assay [1] is -11.2%; in assay [2] it was -11.4%; in assay [3] it was -15.6%; in assay [4], -29.4%; in assay [5], 6.4%; in assay [6], -8.1%.

For the origin of these results see PubChem BioAssay (NCI).
